# Legend:
# Test in all cases: DAPPL (digital affinity profiling via proximity ligation, sequencing); 10 mM Tris-HCl pH 7.5, 50 mM NaCl, 1 mM DTT, 4% glycerol, room temperature, 30 min; GST-TFs on glutathione beads, 16-mer random dsDNA library, 0.1% formaldehyde crosslink after washing; high values mean tight binding
# FLI1 = biological target: T1, FLI1 (Homo sapiens, UniProt Q01543 1-452); settings: protein: recombinant; tags: N-terminal GST; dsDNA, one strand shown
# T1 sequence: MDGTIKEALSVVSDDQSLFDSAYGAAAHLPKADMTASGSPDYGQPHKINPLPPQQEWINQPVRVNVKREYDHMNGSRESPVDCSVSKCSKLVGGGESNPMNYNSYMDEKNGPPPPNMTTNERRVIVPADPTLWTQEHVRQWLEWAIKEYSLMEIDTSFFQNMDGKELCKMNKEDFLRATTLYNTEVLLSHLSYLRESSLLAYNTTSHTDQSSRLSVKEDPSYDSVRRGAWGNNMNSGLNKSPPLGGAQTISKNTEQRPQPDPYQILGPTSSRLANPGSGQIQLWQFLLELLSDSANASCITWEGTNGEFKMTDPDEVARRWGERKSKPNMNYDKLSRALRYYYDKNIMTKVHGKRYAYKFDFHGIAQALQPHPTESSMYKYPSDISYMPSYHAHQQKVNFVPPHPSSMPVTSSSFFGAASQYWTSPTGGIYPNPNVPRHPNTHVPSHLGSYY
# Method in brief: (§1)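 Sequencing on an Illumina NextSeq500 followed washing, crosslinking with 0.1% formaldehyde, proximity ligation (BsaI/T4 ligase, 1 h, 37 °C) and PCR amplification of pools that had been incubated for 30 min at room temperature with 200 nmole of a random double-stranded 16-mer DNA library in Tris/NaCl/DTT/glycerol buffer. Each pool held DNA-barcoded human transcription factors, expressed in yeast as GST fusions and captured on glutathione beads, plus a tag-only sample. Binding signal is a hexamer's read frequency for a factor divided by its frequency in the tag-only sample.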
# ELK1 = biological target: T2, ELK1 (Homo sapiens, UniProt P19419 1-428); settings: protein: recombinant; tags: N-terminal GST; dsDNA, one strand shown
# T2 sequence: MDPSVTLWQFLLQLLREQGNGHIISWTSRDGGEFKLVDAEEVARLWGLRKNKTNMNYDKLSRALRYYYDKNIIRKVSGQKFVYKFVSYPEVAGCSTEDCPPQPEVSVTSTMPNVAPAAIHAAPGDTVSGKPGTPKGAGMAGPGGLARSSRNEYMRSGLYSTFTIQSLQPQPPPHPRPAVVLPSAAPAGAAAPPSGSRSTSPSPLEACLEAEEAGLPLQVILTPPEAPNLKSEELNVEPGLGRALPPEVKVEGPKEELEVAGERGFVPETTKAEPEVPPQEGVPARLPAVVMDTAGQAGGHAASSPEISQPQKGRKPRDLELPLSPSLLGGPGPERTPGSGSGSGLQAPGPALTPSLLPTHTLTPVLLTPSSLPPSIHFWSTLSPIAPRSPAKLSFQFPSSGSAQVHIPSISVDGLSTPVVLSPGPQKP
# Method in brief: as §1
# GABPA = biological target: T3, GABPA (Homo sapiens, UniProt Q06546 1-454); settings: protein: recombinant; tags: N-terminal GST; dsDNA, one strand shown
# T3 sequence: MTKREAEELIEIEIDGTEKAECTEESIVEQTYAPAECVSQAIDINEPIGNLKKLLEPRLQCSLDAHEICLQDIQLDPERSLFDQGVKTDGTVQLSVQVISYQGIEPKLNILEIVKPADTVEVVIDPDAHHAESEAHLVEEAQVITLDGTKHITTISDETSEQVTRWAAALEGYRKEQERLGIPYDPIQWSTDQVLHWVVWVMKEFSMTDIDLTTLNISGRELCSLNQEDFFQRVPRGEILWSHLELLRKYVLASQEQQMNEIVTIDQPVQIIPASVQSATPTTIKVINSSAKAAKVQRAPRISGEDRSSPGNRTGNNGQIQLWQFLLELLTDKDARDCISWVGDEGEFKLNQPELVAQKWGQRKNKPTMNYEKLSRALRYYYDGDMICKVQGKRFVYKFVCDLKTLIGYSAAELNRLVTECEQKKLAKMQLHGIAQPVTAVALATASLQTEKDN
# Method in brief: as §1
# ERG = biological target: T4, ERG (Homo sapiens, UniProt P11308 1-479); settings: protein: recombinant; tags: N-terminal GST; dsDNA, one strand shown
# T4 sequence: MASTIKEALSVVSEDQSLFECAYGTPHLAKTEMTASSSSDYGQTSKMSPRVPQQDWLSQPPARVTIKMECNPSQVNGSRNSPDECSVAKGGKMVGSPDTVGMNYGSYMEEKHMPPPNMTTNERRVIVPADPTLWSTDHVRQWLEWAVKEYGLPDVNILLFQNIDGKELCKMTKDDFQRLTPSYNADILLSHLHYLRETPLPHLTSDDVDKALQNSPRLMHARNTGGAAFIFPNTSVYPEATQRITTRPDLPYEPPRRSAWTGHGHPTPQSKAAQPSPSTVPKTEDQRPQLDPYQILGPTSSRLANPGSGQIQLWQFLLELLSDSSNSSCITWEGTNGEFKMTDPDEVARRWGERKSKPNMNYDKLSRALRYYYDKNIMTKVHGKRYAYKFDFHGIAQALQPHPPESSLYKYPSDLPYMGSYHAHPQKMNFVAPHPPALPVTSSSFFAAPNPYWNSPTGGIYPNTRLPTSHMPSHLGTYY
# Method in brief: as §1
# ELF1 = ELF1 (Homo sapiens, UniProt P32519 1-619); settings: protein: recombinant; tags: N-terminal GST; dsDNA, one strand shown
# ELF1, sequence (P32519 whole entry): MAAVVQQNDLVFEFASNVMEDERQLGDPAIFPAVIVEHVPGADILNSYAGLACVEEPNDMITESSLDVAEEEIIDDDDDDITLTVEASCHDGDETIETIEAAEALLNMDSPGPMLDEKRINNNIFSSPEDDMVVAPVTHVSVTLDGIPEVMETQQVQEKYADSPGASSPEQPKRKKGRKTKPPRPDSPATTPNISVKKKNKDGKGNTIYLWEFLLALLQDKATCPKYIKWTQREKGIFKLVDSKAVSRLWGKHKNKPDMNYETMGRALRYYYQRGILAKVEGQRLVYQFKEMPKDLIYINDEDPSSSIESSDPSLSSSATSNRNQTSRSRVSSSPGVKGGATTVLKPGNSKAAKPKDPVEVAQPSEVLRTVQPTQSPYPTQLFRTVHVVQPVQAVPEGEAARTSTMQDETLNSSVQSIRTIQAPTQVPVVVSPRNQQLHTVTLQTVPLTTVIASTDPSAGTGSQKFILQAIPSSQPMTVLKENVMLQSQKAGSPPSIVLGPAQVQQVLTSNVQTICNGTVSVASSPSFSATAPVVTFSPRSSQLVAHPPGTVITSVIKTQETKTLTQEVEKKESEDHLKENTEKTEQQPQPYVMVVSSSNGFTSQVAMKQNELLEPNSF
# Method in brief: as §1
# EHF = biological target: T5, EHF (Homo sapiens, UniProt Q9NZC4 1-300); settings: protein: recombinant; tags: N-terminal GST; dsDNA, one strand shown
# T5 sequence: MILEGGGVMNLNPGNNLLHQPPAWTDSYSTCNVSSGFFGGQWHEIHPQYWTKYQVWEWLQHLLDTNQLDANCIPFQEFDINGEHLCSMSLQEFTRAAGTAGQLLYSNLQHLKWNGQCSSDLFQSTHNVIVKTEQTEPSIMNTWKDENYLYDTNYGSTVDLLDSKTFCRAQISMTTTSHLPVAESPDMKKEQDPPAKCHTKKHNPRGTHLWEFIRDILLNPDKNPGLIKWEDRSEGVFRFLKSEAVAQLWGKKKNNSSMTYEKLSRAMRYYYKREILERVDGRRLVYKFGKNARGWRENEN
# Method in brief: as §1
# SPI1 = SPI1 (Homo sapiens, UniProt P17947 1-270); settings: protein: recombinant; tags: N-terminal GST; dsDNA, one strand shown
# Method in brief: as §1
# SPIB = SPIB (Homo sapiens, UniProt Q01892 1-262); settings: protein: recombinant; tags: N-terminal GST; dsDNA, one strand shown
# SPIB, sequence (Q01892 whole entry): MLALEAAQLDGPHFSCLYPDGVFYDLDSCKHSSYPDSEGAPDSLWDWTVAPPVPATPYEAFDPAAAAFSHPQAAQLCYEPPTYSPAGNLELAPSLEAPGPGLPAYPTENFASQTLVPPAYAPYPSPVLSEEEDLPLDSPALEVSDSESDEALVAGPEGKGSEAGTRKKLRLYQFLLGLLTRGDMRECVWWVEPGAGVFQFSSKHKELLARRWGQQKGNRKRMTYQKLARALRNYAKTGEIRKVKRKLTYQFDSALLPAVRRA
# Method in brief: as §1
# ELK3 = biological target: T6, ELK3 (Homo sapiens, UniProt P41970 1-407); settings: protein: recombinant; tags: N-terminal GST; dsDNA, one strand shown
# T6 sequence: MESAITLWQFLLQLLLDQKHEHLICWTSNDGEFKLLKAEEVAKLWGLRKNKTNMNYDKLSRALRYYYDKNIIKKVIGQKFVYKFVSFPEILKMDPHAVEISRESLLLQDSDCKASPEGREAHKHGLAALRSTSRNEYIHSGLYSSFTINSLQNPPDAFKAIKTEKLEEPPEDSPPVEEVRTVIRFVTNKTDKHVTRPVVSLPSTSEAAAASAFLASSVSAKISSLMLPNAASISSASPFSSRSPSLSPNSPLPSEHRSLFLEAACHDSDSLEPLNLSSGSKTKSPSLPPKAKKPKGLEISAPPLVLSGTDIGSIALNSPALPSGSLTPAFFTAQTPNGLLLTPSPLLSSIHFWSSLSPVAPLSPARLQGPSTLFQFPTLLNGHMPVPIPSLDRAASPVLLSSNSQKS
# Method in brief: as §1
# FEV = biological target: T7, FEV (Homo sapiens, UniProt Q99581 1-238); settings: protein: recombinant; tags: N-terminal GST; dsDNA, one strand shown
# T7 sequence: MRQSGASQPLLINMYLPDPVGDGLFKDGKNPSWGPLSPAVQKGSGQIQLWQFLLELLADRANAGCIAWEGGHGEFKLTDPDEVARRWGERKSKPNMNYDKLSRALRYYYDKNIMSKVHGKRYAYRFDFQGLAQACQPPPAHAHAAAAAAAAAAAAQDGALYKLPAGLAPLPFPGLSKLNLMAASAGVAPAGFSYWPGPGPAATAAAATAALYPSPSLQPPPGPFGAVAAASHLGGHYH
# Method in brief: as §1
# ETV5 = ETV5 (Homo sapiens, UniProt P41161 1-510); settings: protein: recombinant; tags: N-terminal GST; dsDNA, one strand shown
# ETV5, sequence (P41161 whole entry): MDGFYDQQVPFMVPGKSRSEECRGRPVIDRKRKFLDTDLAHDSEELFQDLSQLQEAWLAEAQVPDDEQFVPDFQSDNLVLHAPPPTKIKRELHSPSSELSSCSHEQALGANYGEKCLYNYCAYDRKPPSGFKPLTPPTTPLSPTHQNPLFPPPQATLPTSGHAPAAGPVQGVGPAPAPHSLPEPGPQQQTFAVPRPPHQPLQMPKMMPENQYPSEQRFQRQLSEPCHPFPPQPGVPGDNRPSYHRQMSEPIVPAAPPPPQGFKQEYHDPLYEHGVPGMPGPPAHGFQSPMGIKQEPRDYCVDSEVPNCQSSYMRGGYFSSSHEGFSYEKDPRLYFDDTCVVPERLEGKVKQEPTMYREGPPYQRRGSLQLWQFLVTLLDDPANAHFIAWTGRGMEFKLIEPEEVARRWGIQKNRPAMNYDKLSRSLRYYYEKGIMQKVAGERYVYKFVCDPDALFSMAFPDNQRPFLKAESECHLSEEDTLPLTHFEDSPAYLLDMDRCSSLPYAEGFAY
# Method in brief: as §1
# HSF1 = HSF1 (Homo sapiens, UniProt Q00613 1-529); settings: protein: recombinant; tags: N-terminal GST; chain copies: 3; dsDNA, one strand shown
# HSF1, sequence (Q00613 whole entry): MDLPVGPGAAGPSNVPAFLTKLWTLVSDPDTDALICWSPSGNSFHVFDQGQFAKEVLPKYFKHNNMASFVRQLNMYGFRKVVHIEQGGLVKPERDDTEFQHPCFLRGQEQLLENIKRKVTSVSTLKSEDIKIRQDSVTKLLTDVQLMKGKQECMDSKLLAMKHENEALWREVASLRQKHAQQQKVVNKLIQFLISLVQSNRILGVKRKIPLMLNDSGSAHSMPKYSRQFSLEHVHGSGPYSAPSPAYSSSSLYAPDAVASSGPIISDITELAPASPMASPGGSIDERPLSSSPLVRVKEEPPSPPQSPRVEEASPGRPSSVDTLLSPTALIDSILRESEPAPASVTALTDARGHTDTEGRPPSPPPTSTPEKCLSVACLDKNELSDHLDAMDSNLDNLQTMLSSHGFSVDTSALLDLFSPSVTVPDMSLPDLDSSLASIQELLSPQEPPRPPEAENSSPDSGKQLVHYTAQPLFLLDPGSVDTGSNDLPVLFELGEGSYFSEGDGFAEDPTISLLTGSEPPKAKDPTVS
# Method in brief: as §1
# SPIC = biological target: T8, SPIC (Homo sapiens, UniProt Q8N5J4 1-248); settings: protein: recombinant; tags: N-terminal GST; dsDNA, one strand shown
# T8 sequence: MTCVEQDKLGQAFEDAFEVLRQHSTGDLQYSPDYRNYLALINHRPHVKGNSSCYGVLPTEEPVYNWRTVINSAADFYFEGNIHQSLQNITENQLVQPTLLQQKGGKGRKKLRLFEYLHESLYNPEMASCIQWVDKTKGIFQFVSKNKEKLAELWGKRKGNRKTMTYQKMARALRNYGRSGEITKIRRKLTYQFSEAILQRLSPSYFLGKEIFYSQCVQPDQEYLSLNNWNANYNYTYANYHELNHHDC
# Method in brief: as §1
# ELF4 = ELF4 (Homo sapiens, UniProt Q99607 1-663); settings: protein: recombinant; tags: N-terminal GST; dsDNA, one strand shown
# ELF4, sequence (Q99607 whole entry): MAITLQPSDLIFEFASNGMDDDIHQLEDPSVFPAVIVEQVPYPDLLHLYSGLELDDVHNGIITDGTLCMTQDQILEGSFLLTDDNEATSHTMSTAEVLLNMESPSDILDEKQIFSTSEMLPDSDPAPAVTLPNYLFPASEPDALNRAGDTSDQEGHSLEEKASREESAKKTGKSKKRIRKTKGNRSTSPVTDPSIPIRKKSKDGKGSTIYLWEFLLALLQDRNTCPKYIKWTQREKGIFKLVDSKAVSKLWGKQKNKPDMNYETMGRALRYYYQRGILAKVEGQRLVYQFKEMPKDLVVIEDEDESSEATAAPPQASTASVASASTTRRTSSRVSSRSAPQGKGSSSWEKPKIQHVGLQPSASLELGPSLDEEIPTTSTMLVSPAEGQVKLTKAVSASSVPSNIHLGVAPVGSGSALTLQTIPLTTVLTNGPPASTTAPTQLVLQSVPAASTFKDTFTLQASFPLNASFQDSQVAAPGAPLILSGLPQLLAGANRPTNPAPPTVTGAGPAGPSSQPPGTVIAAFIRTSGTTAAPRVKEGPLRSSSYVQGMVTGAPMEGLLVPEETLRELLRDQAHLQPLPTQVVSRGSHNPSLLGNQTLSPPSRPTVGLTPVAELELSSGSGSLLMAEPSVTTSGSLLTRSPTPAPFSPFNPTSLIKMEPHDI
# Method in brief: as §1
# ELK4 = biological target: T9, ELK4 (Homo sapiens, UniProt P28324-2 1-405); settings: protein: recombinant; tags: N-terminal GST; dsDNA, one strand shown
# T9 sequence: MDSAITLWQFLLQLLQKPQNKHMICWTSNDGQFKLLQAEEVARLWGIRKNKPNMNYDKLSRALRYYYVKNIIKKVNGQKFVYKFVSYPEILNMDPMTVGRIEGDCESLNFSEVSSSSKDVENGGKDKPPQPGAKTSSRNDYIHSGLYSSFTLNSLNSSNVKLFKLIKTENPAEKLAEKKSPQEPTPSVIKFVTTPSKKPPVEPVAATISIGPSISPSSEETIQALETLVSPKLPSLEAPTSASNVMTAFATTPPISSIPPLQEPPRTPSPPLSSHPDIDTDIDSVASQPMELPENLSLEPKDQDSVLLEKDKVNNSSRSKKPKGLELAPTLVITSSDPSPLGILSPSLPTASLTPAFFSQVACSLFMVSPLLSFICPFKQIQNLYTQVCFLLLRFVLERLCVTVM
# Method in brief: as §1
# ETV2 = biological target: T10, ETV2 (Homo sapiens, UniProt O00321 1-342); settings: protein: recombinant; tags: N-terminal GST; dsDNA, one strand shown
# T10 sequence: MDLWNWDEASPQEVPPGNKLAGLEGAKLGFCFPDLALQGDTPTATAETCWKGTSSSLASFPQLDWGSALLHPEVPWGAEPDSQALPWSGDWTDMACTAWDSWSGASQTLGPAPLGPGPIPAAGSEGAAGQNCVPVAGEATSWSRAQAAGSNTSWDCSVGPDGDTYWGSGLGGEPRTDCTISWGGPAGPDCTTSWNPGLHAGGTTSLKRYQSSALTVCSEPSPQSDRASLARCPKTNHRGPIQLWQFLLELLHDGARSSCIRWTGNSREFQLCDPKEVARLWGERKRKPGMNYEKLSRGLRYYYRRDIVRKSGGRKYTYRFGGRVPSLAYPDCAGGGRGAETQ
# Method in brief: as §1
# ELF3 = biological target: T11, ELF3 (Homo sapiens, UniProt P78545 1-371); settings: protein: recombinant; tags: N-terminal GST; dsDNA, one strand shown
# T11 sequence: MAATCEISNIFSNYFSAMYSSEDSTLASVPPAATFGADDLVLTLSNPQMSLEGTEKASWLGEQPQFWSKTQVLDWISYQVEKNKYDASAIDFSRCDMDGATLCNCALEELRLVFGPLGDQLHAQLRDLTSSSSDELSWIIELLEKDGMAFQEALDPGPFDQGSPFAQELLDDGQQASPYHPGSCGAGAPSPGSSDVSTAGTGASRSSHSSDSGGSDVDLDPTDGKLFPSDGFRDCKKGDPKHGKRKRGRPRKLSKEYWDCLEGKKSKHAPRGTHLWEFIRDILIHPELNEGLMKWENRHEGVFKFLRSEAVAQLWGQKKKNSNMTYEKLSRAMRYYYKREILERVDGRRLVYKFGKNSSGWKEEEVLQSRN
# Method in brief: as §1
# CRX = CRX (Homo sapiens, UniProt O43186 1-299); settings: protein: recombinant; tags: N-terminal GST; dsDNA, one strand shown
# CRX, sequence (O43186 whole entry): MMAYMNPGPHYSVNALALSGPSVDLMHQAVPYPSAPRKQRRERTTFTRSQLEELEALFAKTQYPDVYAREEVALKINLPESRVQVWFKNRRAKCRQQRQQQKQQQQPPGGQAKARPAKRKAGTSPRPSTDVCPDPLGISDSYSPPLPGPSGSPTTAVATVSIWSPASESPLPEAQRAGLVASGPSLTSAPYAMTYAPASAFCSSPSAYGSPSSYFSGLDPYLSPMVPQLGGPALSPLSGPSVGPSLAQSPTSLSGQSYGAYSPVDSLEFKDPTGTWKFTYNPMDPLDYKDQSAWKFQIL
# Method in brief: as §1
# ETV1 = ETV1 (Homo sapiens, UniProt P50549 1-477); settings: protein: recombinant; tags: N-terminal GST; dsDNA, one strand shown
# ETV1, sequence (P50549 whole entry): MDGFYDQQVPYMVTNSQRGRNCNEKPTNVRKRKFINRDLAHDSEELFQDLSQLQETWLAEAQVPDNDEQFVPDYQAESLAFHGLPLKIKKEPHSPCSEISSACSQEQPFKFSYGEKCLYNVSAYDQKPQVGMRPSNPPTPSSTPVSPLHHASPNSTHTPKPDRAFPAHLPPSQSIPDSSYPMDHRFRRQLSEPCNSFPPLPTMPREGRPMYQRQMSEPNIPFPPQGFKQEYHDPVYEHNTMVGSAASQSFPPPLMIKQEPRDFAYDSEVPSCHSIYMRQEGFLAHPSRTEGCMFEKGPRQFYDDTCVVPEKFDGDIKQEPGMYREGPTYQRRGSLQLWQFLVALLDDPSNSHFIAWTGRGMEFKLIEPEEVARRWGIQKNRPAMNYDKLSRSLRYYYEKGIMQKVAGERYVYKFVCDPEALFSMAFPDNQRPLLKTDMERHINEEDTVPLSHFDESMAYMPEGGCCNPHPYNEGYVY
# Method in brief: as §1
sequence,measurement,setting,value
TTACCC,binding signal,FLI1,"1.3 fold enrichment (6-mer frequency, TF over GST control)"
same,binding signal,ELK1,"1.44 fold enrichment (6-mer frequency, TF over GST control)"
same,binding signal,GABPA,"1.3 fold enrichment (6-mer frequency, TF over GST control)"
same,binding signal,ERG,"1.34 fold enrichment (6-mer frequency, TF over GST control)"
same,binding signal,ELF1,"1.38 fold enrichment (6-mer frequency, TF over GST control)"
same,binding signal,EHF,"1.43 fold enrichment (6-mer frequency, TF over GST control)"
same,binding signal,SPI1,"1.35 fold enrichment (6-mer frequency, TF over GST control)"
same,binding signal,SPIB,"1.45 fold enrichment (6-mer frequency, TF over GST control)"
same,binding signal,ELK3,"1.39 fold enrichment (6-mer frequency, TF over GST control)"
same,binding signal,FEV,"1.36 fold enrichment (6-mer frequency, TF over GST control)"
same,binding signal,ETV5,"1.36 fold enrichment (6-mer frequency, TF over GST control)"
same,binding signal,HSF1,"1.43 fold enrichment (6-mer frequency, TF over GST control)"
same,binding signal,SPIC,"1.4 fold enrichment (6-mer frequency, TF over GST control)"
same,binding signal,ELF4,"1.48 fold enrichment (6-mer frequency, TF over GST control)"
same,binding signal,ELK4,"1.38 fold enrichment (6-mer frequency, TF over GST control)"
same,binding signal,ETV2,"1.56 fold enrichment (6-mer frequency, TF over GST control)"
same,binding signal,ELF3,"1.14 fold enrichment (6-mer frequency, TF over GST control)"
same,binding signal,CRX,"1.95 fold enrichment (6-mer frequency, TF over GST control)"
same,binding signal,ETV1,"1.35 fold enrichment (6-mer frequency, TF over GST control)"

# — paper PMC7862700, “An all-to-all approach to the identification of sequence-specific readers for epigenetic DNA modifications on cytosine”
